GRK2 inh: blocks RNA aptamer binding to human GRK2 | P25098 | bead flow cytometry, FAM-aptamer displacement from GRK2 | inhibition of aptamer binding, % at 10 µM | hit rate 0.59% among 330,000 | AID 488847;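 active = inhibition of aptamer binding above 40%, roughly 3 SD of noise, on plates passing a quality check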;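 also: median bead fluorescence of bound FAM aptamer so fluorescent compounds give negative values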
Target sequence (P25098 whole entry, looked up): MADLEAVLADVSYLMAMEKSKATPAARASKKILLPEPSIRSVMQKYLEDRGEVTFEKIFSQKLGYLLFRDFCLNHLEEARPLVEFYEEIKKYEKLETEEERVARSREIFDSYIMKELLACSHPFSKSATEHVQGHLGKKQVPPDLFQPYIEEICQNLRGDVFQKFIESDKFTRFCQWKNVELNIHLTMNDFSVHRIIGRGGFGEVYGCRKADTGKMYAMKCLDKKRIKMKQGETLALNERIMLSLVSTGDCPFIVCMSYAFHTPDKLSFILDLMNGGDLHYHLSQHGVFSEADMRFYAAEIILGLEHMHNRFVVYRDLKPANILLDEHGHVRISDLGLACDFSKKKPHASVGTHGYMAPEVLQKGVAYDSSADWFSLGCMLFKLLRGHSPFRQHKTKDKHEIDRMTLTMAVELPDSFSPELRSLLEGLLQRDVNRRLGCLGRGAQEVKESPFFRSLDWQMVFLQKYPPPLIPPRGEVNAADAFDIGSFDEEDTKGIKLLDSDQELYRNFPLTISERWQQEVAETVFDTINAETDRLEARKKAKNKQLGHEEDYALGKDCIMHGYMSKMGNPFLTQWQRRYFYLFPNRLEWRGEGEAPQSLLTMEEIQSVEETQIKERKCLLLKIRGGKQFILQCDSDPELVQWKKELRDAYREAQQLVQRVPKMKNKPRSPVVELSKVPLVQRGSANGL
MEKK2 WT-MEK5: raises or lowers MEK5 binding to wildtype human MEKK2 PB1 domain. Q9Y2U5. bead flow cytometry, Alexa488-MEK5 binding to MEKK2 WT; actives lie on both sides. binding response (% of control), % at 10 µM. hit rate 1.1% among 290,000. AID 1531; in the data active = binding response below about 67% or above about 130%
MEKK3 PB1 HTS: MEKK3-MEK5 PB1 interaction, increase or decrease; Q99759; bead-based flow cytometry, Alexa488-MEK5 binding to MEKK3; actives lie on both sides; 0 = blocked by unlabeled MEK5, 100 = vehicle; binding response (% of control), % at 10 µM; hit rate 1.4% among 290,000; AID 1529;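 active = binding response more than 3 SD above or below the average of its plate-row segment, actives on both sides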;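 also: Alexa488 bead fluorescence after subtracting the streptavidin-only scavenger bead signal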
MEKK2mut PB1 HTS: signal of MEK5 binding to mutant human MEKK2 PB1 domain; hit rate 0.35% among 290,000; bead flow cytometry, Alexa488-MEK5 binding to MEKK2 mutant; percent response, % at 10 µM; in the data active = percent response above about 24%, passing the limit was not always enough
MEKK2wt confirm: raises or lowers MEK5 binding to wildtype human MEKK2, retest | bead flow cytometry, Alexa488-MEK5 binding to MEKK2 WT; actives lie on both sides | AID 1892 | binding response (% of control), % at 10 µM | hit rate 2.4% among 5,900 | shares compounds with MEKK3 PB1 HTS; in the data active = binding response below about 16% or above about 210%; inactive = in between
MEKK2mut confirm: signal of MEK5 binding to mutant human MEKK2, retest | hit rate 2% among 5,900 | shares compounds with MEKK3 PB1 HTS | bead flow cytometry, Alexa488-MEK5 binding to MEKK2 mutant | percent response, % at 10 µM; in the data active = percent response mostly above about 71%, no sharp cut-off; inactive = mostly below about 38%;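 also: higher means compound restores mutant binding toward wildtype level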
MEKK3-MEK5 inh: confirmation of inhibitors of MEK5 binding to human MEKK3. shares compounds with MEKK3 PB1 HTS. bead flow cytometry, Alexa488-MEK5 binding to MEKK3; hits give low values. binding response (% of control), % at 10 µM. hit rate 1.8% among 5,900. AID 1894;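 active = binding response below 72% of control, or above a set upper limit, though filed actives all read lower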;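 also: 100% = DMSO only wells and 0% = binding blocked by excess unlabeled MEK5; lower values mean stronger disruption of MEK5 binding to MEKK3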
* = called active by the depositor; nt = not tested or not shown; [ ] = remark or other dose. Hits are enriched below; roughly 2.5% of the tested compounds scored in any of these assays.

SMILES	GRK2 inh	MEKK2 WT-MEK5	MEKK3 PB1 HTS	MEKK2mut PB1 HTS	MEKK2wt confirm	MEKK2mut confirm	MEKK3-MEK5 inh
COc1ccc2[nH]c3c(c2c1)CCN1C(=O)C(CC(=O)NCC24CC5CC(CC(C5)C2)C4)C[C@H](C(=O)N(C(C)C)C(C)C)[C@@]31C (stereo partly drawn)	2	nt	nt	nt	nt	nt	nt
CC(C)Oc1ccc(C(=O)Nc2ccc(C(F)(F)F)n(C)c2=O)cc1	0	95	94	-2	nt	nt	nt
CC(=O)Nc1ccc(Oc2ccc([N+](=O)[O-])cc2Cl)cc1	0	97	91	-4	nt	nt	nt
O=C(O)CC1(CC(=O)Nc2cc(F)ccc2Cl)CCCCC1	2	131	134*	28	97	-2	99
CC1(c2nnc(-c3ccc(F)cc3)o2)CC(c2ccc(F)cc2)=NO1 (stereo not drawn)	4	52	57	4	nt	nt	nt
Cn1c(=O)oc2cc(S(=O)(=O)NCc3ccccc3)ccc21	1	98	98	1	nt	nt	nt
CCC(CC)c1nnc(NC(=O)CS(=O)(=O)c2ccccc2)s1	1	97	100	-2	nt	nt	nt
O=C(COC(=O)/C=C/c1ccc(C(F)(F)F)cc1)NCC1CCCCC1	3	nt	nt	nt	nt	nt	nt
NCC12CC3CC(C1)CC(c1ccc(Cl)cc1)(C3)C2	0	155*	98	26	147	29	102
CN(CC(=O)NCc1ccc(F)cc1)S(=O)(=O)c1ccc(Br)s1	0	98	101	1	nt	nt	nt
O=C(c1ccco1)N1CCN(C(=O)N2c3ccccc3Sc3ccccc32)CC1	1	90	78*[inhibitor]	-8	97	-4	96
Cc1cc(/C=C(\C#N)C(=O)Nc2ccc(F)cc2)c(C)n1-c1ccc(N2CCOCC2)c([N+](=O)[O-])c1	1	101	101	1	nt	nt	nt
c1ccc(-c2oc3ncnc(NCCCn4ccnc4)c3c2-c2ccccc2)cc1	0	120	105	6	nt	nt	nt
Cc1cc(C(=O)NCCCN2CCN(c3cc(Cl)ccc3C)CC2)n(-c2ccccc2)n1	0	139*	109	21	134	30	104
CS(=O)(=O)Nc1ccc(C2=NN(S(C)(=O)=O)C(c3ccccc3)C2)cc1 (stereo not drawn)	11	85	97	0	nt	nt	nt
COc1ccccc1CNC(=O)CN1C(=O)c2ccc([N+](=O)[O-])cc2C1=O	0	100	99	3	nt	nt	nt
CCOC(=O)Cn1c(=N)n(CCOc2ccc3ccccc3c2)c2ccccc21	0	146*	105	19	150	23	104
COc1ccccc1CCNC(=O)CSc1nnc2ccc(-c3ccncc3)nn12	2	118	133*	11	97	5	102
COc1ccc2sc(N(CCCN(C)C)C(=O)c3nc4ccccc4s3)nc2c1	0	195*	111	25	166	38	104
CCOC(=O)CNC(=O)CSc1nc(-c2ccc(C)cc2)ns1	1	119	129*	2	117	6	100
CCN(CC)CCN(C(=O)c1ccc(C(=O)c2ccccc2)cc1)c1nc2ccc(OC)cc2s1	1	172*	113	37*	163	31	105
CCOCCCNC(=O)c1cc(-c2ccc(Br)s2)nc2ccccc12	1	94	97	4	nt	nt	nt
CC(=O)Nc1ccc(OCC(O)Cn2nc(C)c(C)c2C)cc1 (stereo not drawn)	2	102	101	4	nt	nt	nt
CCc1c(C)nc2cc(-c3ccc(OC)c(OC)c3)nn2c1N1CCCC1	2	-1.0*[inhibitor]	2.0*[inhibitor]	-28	106	0	109
COc1ccc(C2/C=C\CN(C(=O)NC34CC5CC(CC(C5)C3)C4)CC(=O)N2Cc2ccc(F)cc2)cc1 (stereo not drawn)	nt	147*	123	2	96	-1	102
COCCCN1C(=O)c2[nH]nc(-c3ccccc3O)c2C1c1cccc(Cl)c1 (stereo not drawn)	5	104	107	3	nt	nt	nt
CN1CCN(c2ccc(Cl)cc2NC(=O)/C=C/c2cccc(F)c2)CC1	0	149*	103	18	151	37	106

High-throughput results deposited in PubChem by NMMLSC.
